Laboratory results taken from the supplement of paper PMC6992640.
± gives the standard deviation of the averaged measurements.

Tests used:
Test in all cases: cell viability (% of vehicle); higher = less cytotoxic
Conditions in all cases: 10 µM; 72 h
[1] = tested on: HCI01 (cells of a triple-negative basal-like breast cancer xenograft)
[2] = tested on: HCI03 (cells of an ER-positive luminal breast cancer xenograft)
[3] = tested on: HCI09 (cells of a triple-negative luminal androgen receptor type breast cancer xenograft)
[4] = tested on: HCI11 (cells of an ER-positive luminal breast cancer xenograft)
[5] = tested on: HCI13 (cells of an ER-positive luminal breast cancer xenograft)
[6] = tested on: HCI16 (cells of a triple-negative basal-like breast cancer xenograft)
[7] = tested on: UCD52 (cells of a triple-negative basal-like breast cancer xenograft)
[8] = tested on: WHIM2 (cells of a triple-negative basal-like breast cancer xenograft)
[9] = tested on: WHIM30 (cells of a triple-negative basal-like breast cancer xenograft)
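Also: PDX cells carrying CMV promoter-driven luciferase, viability read as total photon flux per second by IVIS imaging following D-luciferin, vehicle control 0.1% DMSO.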

Row | Compound | cell viability [1] | cell viability [2] | cell viability [3] | cell viability [4] | cell viability [5] | cell viability [6] | cell viability [7] | cell viability [8] | cell viability [9]
1 | COc1c(C)c2c(c(O)c1CC=C(C)CCC(=O)OCCN1CCOCC1)C(=O)OC2 [Mycophenolate Mofetil] | 141 ± 31 | 106 | 86.9 ± 23 | 103 | 81.8 ± 11 | 86.2 | 91.4 ± 22 | 112 ± 7.2 | 130 ± 30
2 | CC(=O)N(CC(O)CO)c1c(I)c(C(=O)NCC(O)CO)c(I)c(C(=O)NCC(O)CO)c1I (stereo unspecified) [Iohexol] | 117 ± 33 | 116 | 96.5 ± 2.9 | 83.2 | 133 ± 9.7 | 122 | 101 ± 6.7 | 99.2 ± 2.7 | 95.9 ± 8.9
3 | NS(=O)(=O)c1cc2c(cc1Cl)NC=NS2(=O)=O [Chlorothiazide] | 101 ± 4.1 | 149 | 102 ± 12 | 121 | 134 ± 16 | 90 | 93.8 ± 13 | 89.4 ± 27 | 124 ± 29
4 | CCOC(=O)c1ccc(C#Cc2ccc3c(c2)C(C)(C)CCS3)nc1 [Tazarotene] | 141 ± 48 | 108 | 127 ± 22 | 113 | 184 ± 8.9 | 97.9 | 104 ± 16 | 123 ± 1.6 | 188 ± 10
